The text below walks through data of PubChem BioAssay (EPA / NIEHS).

Holding throughout (details): mRNA level, 48 h; actives raise or lower the signal
Read-out in assay [1]: CYP2C9 (gene 1559)
Briefly: LTEA_HepaRG_CYP2C9: Life Technologies and Expression Analysis (LTEA) Assay for CYP2C9 using HepaRG (AID 2283484). In a few lines: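 Eight-point concentration-response (highest 100 uM, half-log dilutions) in HepaRG cells for 48 h; CYP2C9 expression by qRT-PCR normalized to ACTB, GAPDH, POLR2A. Bidirectional fit, DMSO baseline.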

Read-out in assay [2]: CYP2E1 (gene 1571)
As to the kind of experiment: LTEA_HepaRG_CYP2E1: Life Technologies and Expression Analysis (LTEA) Assay for CYP2E1 using HepaRG (AID 2283485). In a few lines: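 Assay uses 48 h exposure of HepaRG hepatic cells, eight concentrations to 100 uM. Expression of CYP2E1 is quantified by TaqMan qRT-PCR with ACTB, GAPDH and POLR2A normalization; curves fitted in both directions relative to vehicle.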

Read-out in assay [3]: CYP4A11 (gene 1579)
Briefly: LTEA_HepaRG_CYP4A11: Life Technologies and Expression Analysis (LTEA) Assay for CYP4A11 using HepaRG (AID 2283486). In a few lines: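 CYP4A11 transcript levels were quantified by TaqMan qRT-PCR after HepaRG human liver cells were treated for 48 hours with test chemicals (top 100 uM, half-log dilutions, 0.5% DMSO). Gain or loss of signal was fitted relative to DMSO.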

Read-out in assay [4]: Cytochrome P450 3A4 (Homo sapiens) (UniProt P08684)
Briefly: LTEA_HepaRG_CYP3A4: Life Technologies and Expression Analysis (LTEA) Assay for CYP3A4 using HepaRG (AID 2283487). In a few lines:
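CYP3A4 transcript measured by TaqMan qRT-PCR and normalized to three housekeeping genes after 48 h chemical exposure of human HepaRG cells. Top concentration 100 uM, half-log steps, 0.5% DMSO vehicle; gain or loss fitted against DMSO baseline.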

Read-out in assay [5]: DNA damage-inducible transcript 3 (DDIT3), DDIT3 (gene 1649)
As to the kind of experiment: LTEA_HepaRG_DDIT3: Life Technologies and Expression Analysis (LTEA) Assay for DNA damage-inducible transcript 3 (DDIT3) using HepaRG (AID 2283488). In a few lines: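 Eight-point concentration-response (100 uM highest, half-log dilutions) in HepaRG, 48 h, duplicate wells. Endpoint: qRT-PCR mRNA, normalized (ACTB, GAPDH, POLR2A), bidirectional fitting with DMSO as baseline.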

Read-out in assay [6]: Pro-epidermal growth factor (Homo sapiens) (UniProt P01133)
As to the kind of experiment: LTEA_HepaRG_EGF: Life Technologies and Expression Analysis (LTEA) Assay for Epidermal growth factor (EGF) using HepaRG (AID 2283489). An outline of the steps:
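qRT-PCR readout of EGF transcript after 48 h chemical exposure of HepaRG cells; eight concentrations from 100 uM down in half-log steps, duplicate wells, 0.5% DMSO vehicle. Bidirectional curve fitting against DMSO baseline.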

Read-out in assay [7]: Early growth response protein 1 (EGR1) transcription factor, EGR1 (gene 1958)
Briefly: LTEA_HepaRG_EGR1: Life Technologies and Expression Analysis (LTEA) Assay for Early growth response protein 1 (EGR1) transcription factor using HepaRG (AID 2283490). An outline of the steps:
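EGR1 expression change in human HepaRG after 48 h chemical exposure, assessed by housekeeping-normalized qRT-PCR; concentration-response up to 100 uM, fitted in both directions against DMSO controls.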

Read-out in assay [8]: Ezrin (EZR), EZR (gene 7430)
As to the kind of experiment: LTEA_HepaRG_EZR: Life Technologies and Expression Analysis (LTEA) Assay for Ezrin (EZR) using HepaRG (AID 2283491). In a few lines:
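HepaRG, 48 h chemical exposure, 8-pt half-log series from 100 uM, 0.5% DMSO vehicle, duplicates. Read-out: EZR mRNA by TaqMan qRT-PCR (Fluidigm array), housekeeping-normalized; bidirectional curve fit vs DMSO baseline.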

Read-out in assay [9]: Cytochrome P450 3A7 (Homo sapiens) (UniProt P24462)
Briefly: LTEA_HepaRG_CYP3A7: Life Technologies and Expression Analysis (LTEA) Assay for CYP3A7 using HepaRG (AID 2283492). An outline of the steps:
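CYP3A7 transcript levels were read by TaqMan qRT-PCR on Fluidigm arrays after 48 h chemical exposure of human HepaRG cells, with housekeeping-gene normalisation. Eight half-log concentrations up to 100 uM in 0.5% DMSO were tested in duplicate.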

Read-out in assay [10]: CYP3A5 (gene 1577)
Briefly: LTEA_HepaRG_CYP3A5: Life Technologies and Expression Analysis (LTEA) Assay for CYP3A5 using HepaRG (AID 2283493). In a few lines:
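Readout was CYP3A5 mRNA by qRT-PCR. HepaRG cultures were exposed for 48 h in serum-free induction medium to chemicals at up to 100 uM, and responses were fitted in both directions relative to DMSO vehicle.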

Read-out in assay [11]: Fatty Acid-Binding Protein 1 (FABP1), FABP1 (gene 2168)
Briefly: LTEA_HepaRG_FABP1: Life Technologies and Expression Analysis (LTEA) Assay for Fatty Acid-Binding Protein 1 (FABP1) using HepaRG (AID 2283494). In a few lines:
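Values reflect bidirectional concentration-response fitting of FABP1 mRNA change against 0.5% DMSO controls. Human HepaRG cultures received eight half-log doses (top 100 uM) for 48 h; expression quantified by TaqMan qRT-PCR with housekeeping-gene normalization.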

Read-out in assay [12]: Cytochrome P450 4A22 (Homo sapiens) (UniProt Q5TCH4)
Briefly: LTEA_HepaRG_CYP4A22: Life Technologies and Expression Analysis (LTEA) Assay for Cytochrome P450 4A22 (CYP4A22) using HepaRG (AID 2283495). In a few lines: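 HepaRG, 48 h post-plating -> serum-free induction medium; dosed 48 h, duplicate, 8 conc. (100 uM top, half-log), 0.5% DMSO. Readout: CYP4A22 mRNA by qRT-PCR, ACTB/GAPDH/POLR2A normalization; gain/loss fit relative to DMSO.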

Read-out in assay [13]: Cytochrome P450 7A1 (Homo sapiens) (UniProt P22680)
As to the kind of experiment: LTEA_HepaRG_CYP7A1: Life Technologies and Expression Analysis (LTEA) Assay for Cytochrome P450 7A1 (CYP7A1) using HepaRG (AID 2283496). An outline of the steps:
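Using 0.5% DMSO as vehicle and baseline, chemicals were tested in duplicate over an 8-point range from 100 uM on HepaRG cells for 48 h; qRT-PCR signals were normalised to ACTB, GAPDH and POLR2A.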

Read-out in assay [14]: Glutathione S-Transferase (GSTA2), GSTA2 (gene 2939)
Briefly: LTEA_HepaRG_GSTA2: Life Technologies and Expression Analysis (LTEA) Assay for Glutathione S-Transferase (GSTA2) using HepaRG (AID 2283497). In a few lines: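 Oxidative-stress marker GSTA2 is quantified by TaqMan qRT-PCR in HepaRG cultures treated 48 h across an eight-point range to 100 uM. Expression is normalized to endogenous controls and compared with 0.5% DMSO vehicle.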

Read-out in assay [15]: Glutamate-cysteine ligase catalytic (GCLC), GCLC (gene 2729)
As to the kind of experiment: LTEA_HepaRG_GCLC: Life Technologies and Expression Analysis (LTEA) Assay for Glutamate-cysteine ligase catalytic (GCLC) using HepaRG (AID 2283498). An outline of the steps:
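Oxidative-stress marker GCLC is measured as mRNA change in human HepaRG liver cells after 48 h chemical treatment in 0.5% DMSO, eight concentrations from 100 uM. Activity is fitted bidirectionally against vehicle.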

Read-out in assay [16]: growth arrest and DNA damage 45 (GADD45G), GADD45G (gene 10912)
As to the kind of experiment: LTEA_HepaRG_GADD45G: Life Technologies and Expression Analysis (LTEA) Assay for growth arrest and DNA damage 45 (GADD45G) using HepaRG (AID 2283499). An outline of the steps: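 HepaRG, 48 h exposure, top 100 uM, half-log 8-point series, 0.5% DMSO vehicle, duplicates. Readout: GADD45G transcript by qRT-PCR (Fluidigm array), housekeeping-normalised (ACTB/GAPDH/POLR2A). Bidirectional curve fit vs DMSO baseline.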

Read-out in assay [17]: Glutamate-cysteine ligase regulatory (GCLM), GCLM (gene 2730)
Briefly: LTEA_HepaRG_GCLM: Life Technologies and Expression Analysis (LTEA) Assay for Glutamate-cysteine ligase regulatory (GCLM) using HepaRG (AID 2283500). An outline of the steps:
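In this multiplexed HepaRG gene-expression assay, GCLM mRNA change after 48 h treatment (8 concentrations, max 100 uM) was scored against DMSO by bidirectional curve fitting.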

Read-out in assay [18]: Heat shock 70 kDa protein 1 (HSPA1A), gene 3303
As to the kind of experiment: LTEA_HepaRG_HSPA1A: Life Technologies and Expression Analysis (LTEA) Assay for Heat shock 70 kDa protein 1 (HSPA1A) using HepaRG (AID 2283502). An outline of the steps:
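An oxidative-stress marker readout: HepaRG cells treated 48 h in duplicate with an eight-point series (highest 100 uM) had HSPA1A mRNA quantified by TaqMan qRT-PCR. Activity was fitted in both directions using 0.5% DMSO as baseline.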

Read-out in assay [19]: Glutathione S-transferase M3 (GSTM3), GSTM3 (gene 2947)
As to the kind of experiment: LTEA_HepaRG_GSTM3: Life Technologies and Expression Analysis (LTEA) Assay for Glutathione S-transferase M3 (GSTM3) using HepaRG (AID 2283501). In a few lines:
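qRT-PCR read-out of GSTM3 transcript, normalized to three housekeeping genes, from human HepaRG cells after 48 h chemical exposure. Eight-point half-log series, top 100 uM, 0.5% DMSO vehicle; gain or loss fitted relative to DMSO baseline.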

The structures appear in SMILES notation. Activity calls are given as the source filed them. Rule for the calls: active = hit-call score of the fitted dose curve at least 0.9, where 1 is the maximum; inactive = score below 0.9.

Cytochrome P450 3A7 (Homo sapiens), sequence (P24462 whole entry, looked up): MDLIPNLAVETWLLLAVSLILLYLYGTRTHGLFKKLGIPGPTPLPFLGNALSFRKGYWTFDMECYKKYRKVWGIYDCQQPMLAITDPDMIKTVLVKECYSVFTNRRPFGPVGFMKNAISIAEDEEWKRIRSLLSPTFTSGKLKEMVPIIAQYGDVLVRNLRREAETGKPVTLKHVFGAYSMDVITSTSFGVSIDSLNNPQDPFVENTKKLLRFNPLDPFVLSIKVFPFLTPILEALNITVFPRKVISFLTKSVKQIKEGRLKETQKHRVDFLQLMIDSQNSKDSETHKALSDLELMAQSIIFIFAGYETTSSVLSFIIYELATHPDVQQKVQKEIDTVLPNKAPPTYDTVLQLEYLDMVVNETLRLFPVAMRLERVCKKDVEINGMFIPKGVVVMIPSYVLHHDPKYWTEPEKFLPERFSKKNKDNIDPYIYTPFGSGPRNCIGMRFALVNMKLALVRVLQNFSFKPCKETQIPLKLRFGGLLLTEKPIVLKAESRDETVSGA
Cytochrome P450 3A4 (Homo sapiens), sequence (P08684 whole entry, looked up): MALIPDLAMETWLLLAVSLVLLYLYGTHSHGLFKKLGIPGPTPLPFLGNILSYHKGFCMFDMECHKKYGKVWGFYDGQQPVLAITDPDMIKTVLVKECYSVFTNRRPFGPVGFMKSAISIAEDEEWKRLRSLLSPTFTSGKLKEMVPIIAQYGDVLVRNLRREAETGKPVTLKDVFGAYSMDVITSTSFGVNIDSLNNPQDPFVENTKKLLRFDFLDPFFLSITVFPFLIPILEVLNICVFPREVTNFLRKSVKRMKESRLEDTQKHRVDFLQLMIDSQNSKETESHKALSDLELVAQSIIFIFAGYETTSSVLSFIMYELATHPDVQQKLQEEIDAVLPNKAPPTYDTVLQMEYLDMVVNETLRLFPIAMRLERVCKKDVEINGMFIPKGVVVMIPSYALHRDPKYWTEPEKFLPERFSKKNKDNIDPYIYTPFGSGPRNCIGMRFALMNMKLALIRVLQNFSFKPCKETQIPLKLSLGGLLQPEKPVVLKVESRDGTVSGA

For the molecule `ClCCOCCCl`, the result in [1], in assay [2], in assay [3], in [4], in assay [5] and in [6] was inactive. Further, the molecule was called inactive in assay [7], in [8], in [9], in assay [10], in assay [11] and in assay [12]. Moreover, the result in assay [13], in assay [14], in [15], in assay [16], in assay [17] and in assay [18] was inactive.
On to `Cc1ccc(N)cc1`, for which the call in assay [1], in [2], in [3], in assay [4], in assay [5] and in assay [6] was inactive. Moreover, the result in assay [7], in [8], in [9], in assay [10], in [11] and in assay [12] was inactive. Moreover, the molecule was classed as inactive in assay [13], in assay [14], in assay [15], in assay [16], in [17] and in [19]. For the same molecule, the molecule was called inactive in assay [18].
Regarding `C=CCc1ccc2c(c1)OCO2`, the call in [1], in assay [2], in assay [3], in assay [4], in assay [5] and in assay [6] was inactive. In addition, the result in [7], in assay [8], in assay [9], in [10], in [11] and in assay [12] was inactive. Also, the outcome in assay [13], in [14], in assay [15], in assay [16], in [17] and in assay [18] was inactive.
Consider `O=C(O)C1C2CCC(O2)C1C(=O)O` (centres undefined), for which the half-maximal activity concentration (AC50) in assay [1] was 86.7 µM (active); in assay [2] it was 45.4 µM (active); in assay [3], 50 µM (active); in assay [4] it was 79.7 µM (active); in assay [5], 50 µM (active); in [6], 13.9 µM (active). The half-maximal activity concentration (AC50) was 9.92 µM (active) in [8]; 61.1 µM (active) in assay [9]; 77.9 µM (active) in assay [11]; 50 µM (active) in assay [12]; 71.5 µM (active) in assay [13]; 72.4 µM (active) in assay [14]. Further, the molecule was called inactive in assay [7], in assay [10], in [15], in [16], in assay [17] and in assay [19]. Besides, the call in [18] was inactive.

Broadly, the AC50 is the concentration giving half of the maximal activity seen.
